According to PubChem BioAssay AID1159580 (chemical genetic matrix, 2015):
In all, about 5,500 compounds went through this assay and about 2,000 (36%) were called active. About 18% were inconclusive and are not listed. Some of the results follow. A number with no mark means an inactive call. Cut-off read from the data, not from the text of the source: active = normalized growth mostly below about 0.91 (no sharp cut-off); inconclusive = no clear call, values can overlap the other calls; inactive = mostly above about 0.92.

Assay: chemical genetic growth profiling, strain panel (AID 1159580);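 note: tested at 20 µM; growth read once vehicle control cultures reached saturation at 30 °C; 1 = growth at the plate median or of vehicle wells; lower values mean less growth of the strain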
Conditions: S. cerevisiae deletion strains, growth OD

With `COc1ccc(-c2cc(=O)c3c(O)c(OC)c(OC)cc3o2)cc1O` the normalized growth (locus YBR021W, strain FUR4, active compounds read low) was 0.907, the normalized growth (locus YBR229C, strain ROT2, active compounds read low) was 1.01 and the normalized growth (locus YCL029C, strain bik1, active compounds read low) was 0.937. It also gave a normalized growth (locus YDL035C, strain GPR1, active compounds read low) of 0.929, a normalized growth (locus YDL074C, strain BRE1, active compounds read low) of 0.878 and a normalized growth (locus YDL101C, strain DUN1, active compounds read low) of 0.997. It also gave a normalized growth (locus YDL134C, strain PPH21, active compounds read low) of 1, a normalized growth (locus YDL185W, strain tfp1, active compounds read low) of 0.96 and a normalized growth (locus YDL192W, strain arf1, active compounds read low) of 0.951. It also gave a normalized growth (locus YDR101C, strain arx1, active compounds read low) of 0.926, a normalized growth (locus YDR150W, strain NUM1, active compounds read low) of 0.997 and a normalized growth (locus YDR162C, strain NBP2, active compounds read low) of 1. For the same compound, the normalized growth (locus YDR318W, strain mcm21, active compounds read low) was 0.99, the normalized growth (locus YDR388W, active compounds read low) was 0.99 and the normalized growth (locus YDR502C, strain sam2, active compounds read low) was 0.953. It also gave a normalized growth (locus YEL061C, strain CIN8, active compounds read low) of 1, a normalized growth (locus YER110C, active compounds read low) of 0.974 and a normalized growth (locus YER155C, strain BEM2, active compounds read low) of 1.01. It also gave a normalized growth (locus YER167W, strain BCK2, active compounds read low) of 0.979, a normalized growth (locus YGL078C, strain dbp3, active compounds read low) of 0.944 and a normalized growth (locus YGL086W, strain mad1, active compounds read low) of 0.935. For the same compound, the normalized growth (locus YGL248W, strain PDE1, active compounds read low) was 0.993, the normalized growth (locus YGR078C, strain PAC10, active compounds read low) was 0.969 and the normalized growth (locus YGR135W, strain pre9, active compounds read low) was 0.971. It also gave a normalized growth (locus YGR229C, strain SMI1, active compounds read low) of 0.893, a normalized growth (locus YGR252W, strain gcn5, active compounds read low) of 0.994 and a normalized growth (locus YHR030C, strain SLT2, active compounds read low) of 0.998. For the same compound, the normalized growth (locus YHR079C, strain IRE1 (second series), active compounds read low) was 0.978, the normalized growth (locus YHR094C, strain hxt1, active compounds read low) was 0.995 and the normalized growth (locus YHR129C, strain ARP1, active compounds read low) was 0.978. The normalized growth (locus YHR200W, strain rpn10, active compounds read low) was 0.985, the normalized growth (locus YIL066C, strain RNR3, active compounds read low) was 0.964 and the normalized growth (locus YIL073C, strain SPO22, active compounds read low) was 0.873. It also gave a normalized growth (locus YIL125W, strain kgd1, active compounds read low) of 0.959, a normalized growth (locus YIR030C, strain dcg1, active compounds read low) of 0.993 and a normalized growth (locus YJL095W, strain BCK1, active compounds read low) of 0.991. The normalized growth (locus YJL134W, strain LCB3, active compounds read low) was 0.998, the normalized growth (locus YJL168C, strain set2, active compounds read low) was 0.993 and the normalized growth (locus YJL187C, strain SWE1 (second series), active compounds read low) was 0.952. It also gave a normalized growth (locus YJR043C, strain POL32, active compounds read low) of 0.954, a normalized growth (locus YJR075W, strain HOC1, active compounds read low) of 0.983 and a normalized growth (locus YKL009W, strain mrt4, active compounds read low) of 0.943. The normalized growth (locus YKL068W, active compounds read low) was 0.969, the normalized growth (locus YKL085W, strain MDH1 (second series), active compounds read low) was 0.985 and the normalized growth (locus YKL085W, strain MDH1, active compounds read low) was 0.985. The normalized growth (locus YKL190W, strain CNB1, active compounds read low) was 1.01, the normalized growth (locus YKR001C, strain vps1, active compounds read low) was 0.943 and the normalized growth (locus YLR039C, strain RIC1, active compounds read low) was 0.96. The normalized growth (locus YLR058C, strain SHM2, active compounds read low) was 1, the normalized growth (locus YLR102C, strain apc9, active compounds read low) was 0.988 and the normalized growth (locus YLR262C, strain YPT6, active compounds read low) was 0.989. It also gave a normalized growth (locus YLR268W, strain sec22, active compounds read low) of 0.902, a normalized growth (locus YLR330W, strain CHS5, active compounds read low) of 0.983 and a normalized growth (locus YLR342W, strain FKS1 (second series), active compounds read low) of 0.944. For the same compound, the normalized growth (locus YLR371W, strain rom2, active compounds read low) was 0.985, the normalized growth (locus YLR418C, strain cdc73, active compounds read low) was 0.928 and the normalized growth (locus YML016C, strain PPZ1, active compounds read low) was 1. It also gave a normalized growth (locus YML032C, strain rad52, active compounds read low) of 0.971, a normalized growth (locus YML124C, strain tub3, active compounds read low) of 0.998 and a normalized growth (locus YMR078C, strain ctf18, active compounds read low) of 0.988. For the same compound, the normalized growth (locus YMR223W, strain ubp8, active compounds read low) was 0.99, the normalized growth (locus YMR263W, strain SAP30, active compounds read low) was 1.05 and the normalized growth (locus YMR307W, strain GAS1, active compounds read low) was 0.998. For the same compound, the normalized growth (locus YNL067W, strain RPL9B, active compounds read low) was 0.965, the normalized growth (locus YNL153C, strain GIM3, active compounds read low) was 0.969 and the normalized growth (locus YNL233W, strain BNI4, active compounds read low) was 0.928. For the same compound, the normalized growth (locus YNL250W, strain rad50, active compounds read low) was 0.89 (active), the normalized growth (locus YNL271C, strain bni1, active compounds read low) was 0.993 and the normalized growth (locus YNL298W, strain CLA4, active compounds read low) was 0.996. For the same compound, the normalized growth (locus YNL307C, strain MCK1, active compounds read low) was 0.975, the normalized growth (locus YNR052C, strain pop2, active compounds read low) was 0.973 and the normalized growth (locus YOL012C, strain htz1) was 1.07. For the same compound, the normalized growth (locus YOL147C, strain pex11, active compounds read low) was 0.97, the normalized growth (locus YOR061W, strain CKA2, active compounds read low) was 0.98 and the normalized growth (locus YOR069W, strain VPS5, active compounds read low) was 0.999. The normalized growth (locus YOR136W, strain idh2, active compounds read low) was 0.98, the normalized growth (locus YOR144C, strain elg1, active compounds read low) was 0.991 and the normalized growth (locus YOR184W, strain ser1, active compounds read low) was 0.897. It also gave a normalized growth (locus YOR316C, strain cot1, active compounds read low) of 0.991, a normalized growth (locus YPL055C, strain LGE1, active compounds read low) of 0.941 and a normalized growth (locus YPR119W, strain clb2, active compounds read low) of 0.995. The normalized growth (locus YPR141C, strain kar3, active compounds read low) was 1, the normalized growth (locus YPR163C, strain tif3, active compounds read low) was 0.992 and the normalized growth (locus YPR167C, strain met16, active compounds read low) was 0.991. It also gave a normalized growth (strain wtn01, active compounds read low) of 0.92.
